Data from PubChem BioAssay AID504467 (National Center for Advancing Translational Sciences (NCATS), 2011).
Out of some 330,000 compounds screened, about 7,700 (2.3%) were called active. A call without a number means that no potency is given here. Another 26% or so got no clear call; they are omitted. The sample holds actives, similar compounds and a random draw of the others, so the mix is not that of the screen. Calls follow the shape of the dose curve; as a rule, active = well fitted inhibition curve with a large enough effect; inconclusive = small, poorly fitted or top-dose-only effect, or effect the other way; inactive = flat fitted curve, though single readings scatter.

experiment: qHTS screen for small molecules that inhibit ELG1-dependent DNA repair in human embryonic kidney (HEK293T) cells expressing luciferase-tagged ELG1; conditions: HEK293T ELG1-luciferase reporter, luminescence, 16 h, DNA damage induced by 5-fluorouridine; series mostly up to 46.1 µM; also: nearly all actives have a fitted effect of over 55% in size
Method in brief: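 Step one: seed 2,000 cells per well. Step two: pin-transfer compound or DMSO alongside 5-fluorouridine. Step three: incubate 16 hr, 37 °C, 5% CO2. Step four: add ONE-Glo, wait 30 min, read luminescence.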
Potency is read from the fitted curve at half-maximal effect.

| SMILES | Potency |
| --- | --- |
| COc1ccccc1C(=O)Nc1ccc(NC(=O)c2ccco2)c(C)c1 | inactive |
| Cc1nc(SCC(=O)NC2CCCCC2C)c(C#N)c(C)c1C (stereo not drawn) | inactive |
| CNS(=O)(=O)c1ccc(C(=O)NCC(=O)NCCc2ccc3c(c2)OCCO3)cc1 | inactive |
| Cc1ccc(C)c(OCC(=O)N2CCN(C(=O)c3ccco3)CC2)c1 | inactive |
| CCCc1cc(=O)oc2cc(OCC(=O)Nc3ccc(CN4CCOCC4)cc3)c(Cl)cc12 | inactive |
| Cc1noc(COc2ccccc2OCC(O)CNC(C)(C)C)n1 (stereo not drawn) | inactive |
| N#Cc1ccccc1S(=O)(=O)N1CCN(Cc2c(O)ccc3ccccc23)CC1 | inactive |
| COc1ccc(S(=O)(=O)/N=C2\C=C(NS(=O)(=O)c3ccccc3)C(=O)c3ccccc32)cc1 | 23.1 µM (active) |
| CC(Oc1ccccc1)C(=O)Nc1oc(-c2ccco2)c(-c2ccco2)c1C#N (stereo not drawn) | inactive |
| COc1ccc(C2=NS(=O)(=O)N(C)C(C(=O)N(C)Cc3ccccc3)=C2)cc1 | inactive |
| O=C(NCc1ccncc1)c1cccc(NS(=O)(=O)c2ccc(F)c(F)c2)c1 | inactive |
| COc1cc(C(=O)OC(C)C(=O)NCC2CCCCC2)cc(NC(=O)c2ccco2)c1OC (stereo not drawn) | 11.6 µM (active) |
| Cc1ccccc1CSCCNC(=O)c1ccc(Cl)c(S(=O)(=O)N2CCOCC2)c1 | 18.4 µM (active) |
| CCOC(=O)CC1C(=O)NCCN1c1nc2c(C)cccn2c(=O)c1/C=C1\SC(=S)N(C(C)CC)C1=O (stereo not drawn) | 20.6 µM (active) |
| COCCn1c(SCC(=O)Nc2cc(OC)ccc2OC)nc2c(c1=O)SC(C)C2 (stereo not drawn) | inactive |
| CN(C)c1ccc(Nc2c3c4c(cccc4n(C)c2=O)C(=O)c2ccccc2-3)cc1 | 7.31 µM (active) |
| CC(=O)N1c2ccc(S(=O)(=O)N3CCCC(C(=O)NCc4ccc(Cl)cc4)C3)cc2CC1C (stereo not drawn) | inactive |

| SMILES | Potency |
| --- | --- |
| COc1ccc(S(=O)(=O)N2CCN(C)CC2)c(C)c1 | inactive |
| COC(=O)C1CCN(C(=O)NC2CC(=O)N(c3ccc4c(c3)OCCO4)C2)CC1 (stereo not drawn) | inactive |
| CCn1c2ccc(F)cc2c2nnc(SCCN3CCOCC3)nc21 | inactive |
| Cc1cccc(Cn2c(N3CCN(c4ccccc4)CC3)nc3c2c(=O)n(C)c(=O)n3C)c1 | inactive |
| C=CC[C@H](CC(=O)NCCO)C(=O)N[C@@H](COC(=O)[C@@H](CC=C)Cc1ccc(F)cc1)Cc1c[nH]c2ccccc12 | inactive |
| CC1(C)Cc2cccc(OCC(=O)NCc3ccccc3)c2O1 | inactive |
| CCN(CC(=O)Nc1ccccc1C(=O)NC1CC1)Cc1cccs1 | inactive |
| CCOc1ccc(NC(=O)c2cccc3c2C(=O)N(CC2CCCO2)C3)cc1 (stereo not drawn) | inactive |
| Cc1ccc(C)c(S(=O)(=O)n2cnc3ccccc32)c1 | inactive |
| C[C@H]1CN([C@@H](C)CO)C(=O)Cc2cc(NC(=O)Cc3ccccc3)ccc2O[C@H]1CN(C)S(=O)(=O)c1cccs1 | inactive |
| COc1ccc(CSc2nc(N3CCOCC3)c3c(c2C#N)CC(C)(C)OC3)cc1 | 0.92 µM (active) |
| Cc1sc2ncnc(SCC(=O)Nc3ccc(CN4CCCC4)cc3)c2c1C | inactive |
| CCCNS(=O)(=O)c1ccc(CCC(=O)N2CCCC2)cc1 | inactive |
| COc1ccc(CC(=O)N[C@@H]2c3cc(OC)c(OC)cc3C[C@H]2OCc2ccccc2)cc1 | inactive |
| O=C(Nc1ccc(S(=O)(=O)NCC2CCCO2)cc1)c1ccc(F)cc1 (stereo not drawn) | inactive |
| COC(=O)c1ccc(CNC(=O)c2ccc(S(=O)(=O)N3CCCCCC3)cc2)cc1 | inactive |
